These results are taken from ChEMBL document CHEMBL2218924, “A broad activity screen in support of a chemogenomic map for kinase signalling research and drug discovery” (Biochem J, 2013).

Sequence of Serine/threonine-protein kinase Nek6 (Homo sapiens) (Q9HC98 whole entry): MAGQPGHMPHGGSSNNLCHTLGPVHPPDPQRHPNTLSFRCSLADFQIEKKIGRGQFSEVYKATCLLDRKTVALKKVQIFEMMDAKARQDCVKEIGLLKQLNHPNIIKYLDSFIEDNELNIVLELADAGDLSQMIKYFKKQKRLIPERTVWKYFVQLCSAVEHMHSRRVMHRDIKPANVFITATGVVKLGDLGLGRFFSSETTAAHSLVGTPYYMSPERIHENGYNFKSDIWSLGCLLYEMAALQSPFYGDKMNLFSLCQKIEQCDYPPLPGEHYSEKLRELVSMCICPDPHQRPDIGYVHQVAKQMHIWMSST

One assay addresses Serine/threonine-protein kinase Nek6 (Homo sapiens) (UniProt Q9HC98). As to conditions: at 1 µM.
`COc1cc2ncnc(Nc3cccc(Cl)c3)c2cc1OC`: the residual activity is 109% (inactive).

Regarding `CC(C)(C)n1nc(Cc2cccc3ccccc23)c2c(N)ncnc21`, the residual activity is 94% (inactive).

For the compound `Nc1ncnc2c1c(-c1ccc(Oc3ccccc3)cc1)cn2C1CCCC1`, the residual activity is 78% (inactive).

Take `O=C(c1ccccc1)c1ccc(N2CCOCC2)cc1O`: the residual activity is 92% (inactive).

In the case of `O=C1Cc2c([nH]c3ccc([N+](=O)[O-])cc23)-c2ccccc2N1`, the residual activity is 115% (inactive).

In the case of `Nc1ncnc2c1cnn2-c1ccccc1`, the residual activity was 99% (inactive).

Consider `O=C(O)/C=C/c1cc(Br)c(Br)c(Br)c1Br`, for which the residual activity was 96% (inactive).

Regarding `O=C1NC(=O)C(c2c[nH]c3ccccc23)=C1c1c[nH]c2ccccc12`, the residual activity is 117% (inactive).

For the compound `Cn1c2ccccc2c2c3c(c4c5ccccc5n(CCC#N)c4c21)CNC3=O`, the residual activity was 93% (inactive).

`O=C1NC(=O)c2c1c1c3ccccc3[nH]c1n1cncc21`: the residual activity was 98% (inactive).

Regarding `O=c1cc(N2CCNCC2)oc2c(-c3ccccc3)cccc12`, the residual activity was 80% (inactive).

With `CCCC(=O)Oc1ccc2[nH]c(C(=O)c3cc4ccccc4[nH]3)cc2c1`, the residual activity was 89% (inactive).

`COc1cc2nccc(Oc3ccc(NC(=S)NC(=O)c4ccccc4C)cc3)c2cc1OC`: the residual activity was 95% (inactive).

With `NC(=O)Nc1sc(-c2ccc(F)cc2)cc1C(N)=O`, the residual activity is 104% (inactive).

For `N#C/C(=C1/Nc2ccccc2S1)c1ccnc(NCCc2cccnc2)n1`, the residual activity is 119% (inactive).

With `O=c1cc(N2CCOCC2)oc2c1ccc1ccccc12`, the residual activity was 100% (inactive).

`Nc1ncnc2[nH]nc(Nc3ccc(F)cc3)c12`: the residual activity was 118% (inactive).

The target is the same in the next assay. The following applies: at 10 µM.
As to `COc1cc2ncnc(Nc3cccc(Cl)c3)c2cc1OC`, the residual activity came to 117%.

For the compound `CC(C)(C)n1nc(Cc2cccc3ccccc23)c2c(N)ncnc21`, the residual activity is 116%.

For the compound `Nc1ncnc2c1c(-c1ccc(Oc3ccccc3)cc1)cn2C1CCCC1`, the residual activity is 99%.

On to `O=C1Cc2c([nH]c3ccc([N+](=O)[O-])cc23)-c2ccccc2N1`, for which the residual activity came out at 118%.

As for `COc1ccc2c(c1)c(C1=C(c3c[nH]c4ccccc34)C(=O)NC1=O)cn2CCCN(C)C`, the residual activity is 107%.

As for `O=C(O)/C=C/c1cc(Br)c(Br)c(Br)c1Br`, the residual activity turned out to be 86%.

Turning to `O=C1NC(=O)C(c2c[nH]c3ccccc23)=C1c1c[nH]c2ccccc12`, the residual activity came out at 127%.

As to `Cn1c2ccccc2c2c3c(c4c5ccccc5n(CCC#N)c4c21)CNC3=O`, the residual activity stood at 113%.

`O=C1NC(=O)c2c1c1c3ccccc3[nH]c1n1cncc21`: the residual activity worked out at 90%.

As for `N#Cc1c(NC(=O)c2cccc3ccccc23)sc2c1CCCC2`, the residual activity stood at 93%.

Regarding `NC(=O)Nc1sc(-c2ccc(F)cc2)cc1C(N)=O`, the residual activity came out at 106%.

Regarding `O=c1cc(N2CCOCC2)oc2c1ccc1ccccc12`, the residual activity came to 106%.

`Nc1ncnc2[nH]nc(Nc3ccc(F)cc3)c12`: the residual activity was 106%.

In the next assay the target is Serine/threonine-protein kinase Nek7 (Homo sapiens) (UniProt Q8TDX7). As to conditions: at 1 µM.
Sequence of Serine/threonine-protein kinase Nek7 (Homo sapiens) (Q8TDX7 whole entry, looked up): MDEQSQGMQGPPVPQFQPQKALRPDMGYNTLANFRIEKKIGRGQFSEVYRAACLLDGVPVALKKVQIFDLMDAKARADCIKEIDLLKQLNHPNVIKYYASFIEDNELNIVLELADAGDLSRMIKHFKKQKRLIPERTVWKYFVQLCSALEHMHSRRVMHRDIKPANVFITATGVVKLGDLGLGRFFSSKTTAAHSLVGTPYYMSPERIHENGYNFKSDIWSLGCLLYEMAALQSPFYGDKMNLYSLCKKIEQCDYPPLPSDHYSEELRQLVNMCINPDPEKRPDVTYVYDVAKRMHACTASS
`COc1cc2ncnc(Nc3cccc(Cl)c3)c2cc1OC`: the residual activity was 102% (inactive).

For `CC(C)(C)n1nc(Cc2cccc3ccccc23)c2c(N)ncnc21`, the residual activity was 90% (inactive).

Turning to `Nc1ncnc2c1c(-c1ccc(Oc3ccccc3)cc1)cn2C1CCCC1`, the residual activity was 97% (inactive).

Turning to `O=C(c1ccccc1)c1ccc(N2CCOCC2)cc1O`, the residual activity was 116% (inactive).

For the compound `COc1cc2nccc(Oc3ccc(NC(=O)Nc4cc(C)on4)c(Cl)c3)c2cc1OC`, the residual activity was 98% (inactive).

As for `O=C1Cc2c([nH]c3ccc([N+](=O)[O-])cc23)-c2ccccc2N1`, the residual activity is 106% (inactive).

As for `CC(C)c1nn(-c2c(Cl)cccc2Cl)c2nc(Cc3ccc(OCCO)cc3)[nH]c(=O)c12`, the residual activity is 87% (inactive).

Regarding `Nc1ncnc2c1cnn2-c1ccccc1`, the residual activity is 87% (inactive).

Regarding `Cn1c2ccccc2c2c3c(c4c5ccccc5n(CCC#N)c4c21)CNC3=O`, the residual activity was 95% (inactive).

Turning to `O=C1NC(=O)c2c1c1c3ccccc3[nH]c1n1cncc21`, the residual activity is 100% (inactive).

Consider `O=c1cc(N2CCNCC2)oc2c(-c3ccccc3)cccc12`, for which the residual activity was 104% (inactive).

As to `CCCC(=O)Oc1ccc2[nH]c(C(=O)c3cc4ccccc4[nH]3)cc2c1`, the residual activity was 91% (inactive).

On to `COc1cc2nccc(Oc3ccc(NC(=S)NC(=O)c4ccccc4C)cc3)c2cc1OC`, for which the residual activity was 98% (inactive).

For the compound `Oc1cccc(-c2nc(N3CCOCC3)c3oc4ncccc4c3n2)c1`, the residual activity is 100% (inactive).

Regarding `O=C1Cc2c([nH]c3ccc(Br)cc23)-c2ccccc2N1`, the residual activity is 100% (inactive).

`NC(=O)Nc1sc(-c2ccc(F)cc2)cc1C(N)=O`: the residual activity is 102% (inactive).

Take `O=c1cc(N2CCOCC2)oc2c1ccc1ccccc12`: the residual activity is 103% (inactive).

Regarding `Nc1ncnc2[nH]nc(Nc3ccc(F)cc3)c12`, the residual activity is 100% (inactive).

The target is the same in a further assay. The following applies: at 10 µM.
For the compound `COc1cc2ncnc(Nc3cccc(Cl)c3)c2cc1OC`, the residual activity was 115% (inactive).

As for `O=C(NC(NC(=S)Nc1ccc(F)c([N+](=O)[O-])c1)C(Cl)(Cl)Cl)C(c1ccccc1)c1ccccc1` (configuration not stated), the residual activity is 96% (inactive).

For `Nc1ncnc2c1c(-c1ccc(Oc3ccccc3)cc1)cn2C1CCCC1`, the residual activity was 105% (inactive).

Consider `COc1cc2nccc(Oc3ccc(NC(=O)Nc4cc(C)on4)c(Cl)c3)c2cc1OC`, for which the residual activity is 103% (inactive).

With `O=C1Cc2c([nH]c3ccc([N+](=O)[O-])cc23)-c2ccccc2N1`, the residual activity was 104% (inactive).

On to `CC(C)c1nn(-c2c(Cl)cccc2Cl)c2nc(Cc3ccc(OCCO)cc3)[nH]c(=O)c12`, for which the residual activity was 84% (inactive).

Regarding `Nc1ncnc2c1cnn2-c1ccccc1`, the residual activity is 85% (inactive).

As to `Cn1c2ccccc2c2c3c(c4c5ccccc5n(CCC#N)c4c21)CNC3=O`, the residual activity was 80% (inactive).

Consider `O=C1NC(=O)c2c1c1c3ccccc3[nH]c1n1cncc21`, for which the residual activity is 86% (inactive).

As to `COc1cc2c(cc1OC)-c1n[nH]c(Nc3cccc(F)c3)c1C2`, the residual activity is 113% (inactive).

`O=c1cc(N2CCNCC2)oc2c(-c3ccccc3)cccc12`: the residual activity was 95% (inactive).

Turning to `CCCC(=O)Oc1ccc2[nH]c(C(=O)c3cc4ccccc4[nH]3)cc2c1`, the residual activity is 93% (inactive).

As for `O=C1Nc2ccccc2/C1=C\c1c(Cl)[nH]c2ccccc12`, the residual activity is 142% (inactive).

With `COc1cc2nccc(Oc3ccc(NC(=S)NC(=O)c4ccccc4C)cc3)c2cc1OC`, the residual activity was 91% (inactive).

Consider `Oc1cccc(-c2nc(N3CCOCC3)c3oc4ncccc4c3n2)c1`, for which the residual activity is 96% (inactive).

Take `O=C1Cc2c([nH]c3ccc(Br)cc23)-c2ccccc2N1`: the residual activity is 94% (inactive).

As to `NC(=O)Nc1sc(-c2ccc(F)cc2)cc1C(N)=O`, the residual activity was 103% (inactive).

Regarding `O=c1cc(N2CCOCC2)oc2c1ccc1ccccc12`, the residual activity is 95% (inactive).

For the compound `Nc1ncnc2[nH]nc(Nc3ccc(F)cc3)c12`, the residual activity is 96% (inactive).

A word on the residual activity: it is the signal under treatment as a percentage of the control signal.
